PubChem BioAssay (NCATS)
“And” between values parts separate entries of the source, which are not always exact repeats. Identical values can stand only once. Inconclusive results are not listed. The source made the active and inactive calls. Unless noted, calls come from the whole dose curve; as a rule, active = well fitted curve in the direction sought with a large enough effect; inconclusive = small, poorly fitted or top-dose-only effect, or another doubt; inactive = no such curve, though single readings can be large; an effect the other way counts as inactive or inconclusive.

How the values were obtained:
[1] = AP1 Signaling Pathway (AID 357; active = well fitted curve in either direction with a large enough effect, not every such curve was filed as active;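 note: ME-180 reporter cells stimulated with EGF at its EC50 level; % is set by controls: 0 for no effect and ±100 for the full control effect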); conditions: ME-180 AP-1-bla reporter, EGF-induced, beta-lactamase ratio, 5 h
Summary of the method: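 AP-1-bla ME-180 cells, Opti-MEM + 0.5% dialyzed FBS, plated overnight 37 °C. Cpd titration + EC50 EGF, 5 h 37 °C. CCF4 2.5 h RT; ex 405, em 460/530 ratio → %activity, AC50.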

[2] = NFAT Signaling Pathway (AID 444; active = well fitted curve in either direction with a large enough effect, not every such curve was filed as active;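 note: carbachol stimulus at about its EC50 of 1 µM final; % is set by controls: 0 for no effect and ±100 for the full control effect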); conditions: Jurkat NFAT-bla M1, carbachol, beta-lactamase ratio, 5 h
Summary of the method: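 Jurkat cells with NFAT-driven β-lactamase reporter and co-expressed M1 receptor, stimulated with carbachol (final 1 uM, ~EC50), compound titration, 5 h at 37 °C. CCF4 loaded 1 h at RT; 460/530 nm ratio gave %activity and AC50.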

[3] = Stat Signaling Pathway (AID 446; active = well fitted curve in either direction with a large enough effect, not every such curve was filed as active;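 note: ME-180 cervical cancer cells given 40 pM IL-6 alongside compound; SIE-controlled beta-lactamase reporter measured as 460/530 nm FRET emission ratio; % is set by controls: 0 for no effect and ±100 for the full control effect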); conditions: ME-180 SIE beta-lactamase reporter, IL-6 stimulated, 5 h
Summary of the method: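 ME-180 SIE-bla cells; overnight plating; cpd + IL-6 40 pM, 5 h, 37 C; LiveBLAzer 2.5 h RT; 460/530 nm emission ratio. Normalized to 300 pM IL-6 and 125 nM JAK inhibitor controls.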

[4] = target: Glucocorticoid receptor (Homo sapiens) (UniProt P04150); test: GR-GFP Redistribution (AID 450;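 active = compounds whose dose series gives a full or clear partial fitted curve of increased nuclear translocation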; note: potency is the fitted concentration of half-maximal effect); conditions: U2OS GR-GFP nuclear translocation, laser cytometry, 2 h
Glucocorticoid receptor (Homo sapiens), sequence (P04150 whole entry, looked up, the tested form may be a part): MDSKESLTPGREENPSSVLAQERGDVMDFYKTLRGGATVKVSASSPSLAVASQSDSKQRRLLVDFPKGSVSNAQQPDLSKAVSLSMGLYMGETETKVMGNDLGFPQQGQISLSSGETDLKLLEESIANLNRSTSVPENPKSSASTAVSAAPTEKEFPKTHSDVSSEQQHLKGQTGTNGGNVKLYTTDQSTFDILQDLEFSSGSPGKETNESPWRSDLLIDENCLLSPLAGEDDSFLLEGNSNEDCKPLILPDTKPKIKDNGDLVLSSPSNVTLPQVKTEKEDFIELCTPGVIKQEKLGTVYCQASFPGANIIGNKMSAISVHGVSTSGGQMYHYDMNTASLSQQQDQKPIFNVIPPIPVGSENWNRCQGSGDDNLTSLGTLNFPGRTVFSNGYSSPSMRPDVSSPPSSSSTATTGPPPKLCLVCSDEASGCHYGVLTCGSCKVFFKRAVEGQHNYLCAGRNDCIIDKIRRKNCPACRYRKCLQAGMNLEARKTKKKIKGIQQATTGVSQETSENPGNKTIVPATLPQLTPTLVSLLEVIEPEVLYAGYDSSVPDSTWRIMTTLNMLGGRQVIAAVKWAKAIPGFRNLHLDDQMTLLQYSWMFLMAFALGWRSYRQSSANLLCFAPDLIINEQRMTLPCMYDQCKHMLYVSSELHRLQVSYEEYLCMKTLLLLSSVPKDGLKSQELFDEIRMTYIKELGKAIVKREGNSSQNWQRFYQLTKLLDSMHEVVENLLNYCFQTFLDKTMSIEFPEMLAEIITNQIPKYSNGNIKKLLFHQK

[5] = target: Glucocorticoid receptor (Homo sapiens) (UniProt P04150); test: GR-EFC Redistribution (AID 451; calls by dose curve; note: potency is the fitted concentration of half-maximal effect); conditions: CHO-K1 GR-EFC translocation, beta-gal luminescence, 2 h
Summary of the method: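 CHO-K1 cells expressing nuclear EA and GR-ED fragments of b-gal; compounds titrated up to 46 uM final, 2 h at 37 C. GR nuclear translocation read as complemented b-gal luminescence after 1 h RT detection.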

[6] = target: Mitogen-activated protein kinase 10 (Mus musculus) (UniProt Q61831); test: JNK3 AlphaScreen Assay (AID 530; active = well fitted curve in either direction with a large enough effect, not every such curve was filed as active;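 note: kinase came from lysate of stimulated human HepG2 cells; signal reports phosphorylation of biotinylated GST-cJun 1-79 at Ser73 with 10 µM ATP; % is set by controls: 0 for no effect and ±100 for the full control effect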)
Summary of the method: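 qHTS format: compounds tested as titrations against IL-1beta/TNF-alpha-activated HepG2 lysate JNK3 with biotin-GST-cJun substrate and 10 uM ATP at room temperature. Loss of anti-phospho-cJun AlphaScreen signal indicates inhibition.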

[7] = target: 3',5'-cyclic-AMP phosphodiesterase 4B (Homo sapiens) (UniProt Q07343); test: qHTS Assay for Inhibitors of PDE-IV (AID 607; active = well fitted activation curve with a large enough effect in the main read-out, with a control signal flat, not every such curve was filed as active; note: % of control where 0% means no effect)
3',5'-cyclic-AMP phosphodiesterase 4B (Homo sapiens), sequence (Q07343 whole entry, looked up): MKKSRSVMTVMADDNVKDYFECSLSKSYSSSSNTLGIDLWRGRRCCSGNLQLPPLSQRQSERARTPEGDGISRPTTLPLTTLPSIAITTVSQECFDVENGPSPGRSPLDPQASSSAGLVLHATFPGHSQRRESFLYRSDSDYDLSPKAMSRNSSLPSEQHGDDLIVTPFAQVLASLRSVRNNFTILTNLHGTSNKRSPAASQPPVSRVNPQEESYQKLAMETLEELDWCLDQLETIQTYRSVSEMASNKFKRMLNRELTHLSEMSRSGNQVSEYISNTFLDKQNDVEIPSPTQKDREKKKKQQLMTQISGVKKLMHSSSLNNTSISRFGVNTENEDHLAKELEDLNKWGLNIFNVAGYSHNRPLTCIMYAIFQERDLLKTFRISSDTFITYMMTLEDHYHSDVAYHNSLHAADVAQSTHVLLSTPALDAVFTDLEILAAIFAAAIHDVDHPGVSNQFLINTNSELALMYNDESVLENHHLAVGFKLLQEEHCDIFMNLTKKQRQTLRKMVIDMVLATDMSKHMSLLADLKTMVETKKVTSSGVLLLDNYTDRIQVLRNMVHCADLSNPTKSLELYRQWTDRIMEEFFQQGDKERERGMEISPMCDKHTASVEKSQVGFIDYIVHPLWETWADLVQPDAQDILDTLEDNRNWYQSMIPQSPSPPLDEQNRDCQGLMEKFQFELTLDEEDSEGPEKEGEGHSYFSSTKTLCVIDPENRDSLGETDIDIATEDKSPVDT
Summary of the method: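 ACTOne HEK293 cells carry a modified cAMP-gated CNG channel and express endogenous PDE4; plated 1000 cells/well, compounds up to 22.9 uM final. Membrane-potential dye fluorescence (ex 535/em 590) was read; parental cells received 10 uM forskolin + 100 uM RO 20-1724.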

[8] = target: Pyruvate kinase (Leishmania mexicana) (UniProt Q27686); test: qHTS Validation Assay for Inhibitors of Leishmania Mexicana Pyruvate Kinase (AID 945);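 note: 0% = DMSO only neutral control wells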
Pyruvate kinase (Leishmania mexicana), sequence (Q27686 2-499 E452W): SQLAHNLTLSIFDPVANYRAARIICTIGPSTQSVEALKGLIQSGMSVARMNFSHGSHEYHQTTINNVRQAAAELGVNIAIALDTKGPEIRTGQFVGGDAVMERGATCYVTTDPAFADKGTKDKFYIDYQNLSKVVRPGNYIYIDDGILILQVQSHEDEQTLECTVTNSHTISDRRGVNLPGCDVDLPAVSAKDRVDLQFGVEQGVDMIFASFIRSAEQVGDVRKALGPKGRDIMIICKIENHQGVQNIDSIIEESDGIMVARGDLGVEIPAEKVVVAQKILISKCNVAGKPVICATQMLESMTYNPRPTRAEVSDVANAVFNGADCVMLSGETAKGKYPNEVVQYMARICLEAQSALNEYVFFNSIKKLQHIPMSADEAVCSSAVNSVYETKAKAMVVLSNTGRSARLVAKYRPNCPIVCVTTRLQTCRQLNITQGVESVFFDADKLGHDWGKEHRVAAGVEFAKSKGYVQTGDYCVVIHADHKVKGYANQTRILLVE
Summary of the method: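 Pyruvate kinase activity of E451W LmPYK (0.2 nM) was followed as ATP output after 1 h at room temperature with 0.5 mM PEP and 0.1 mM ADP, detected by PKLight luminescence.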

[9] = target: Pyruvate kinase PKM (Homo sapiens) (UniProt P14618); test: qHTS Assay for Activators of Human Muscle Pyruvate Kinase (AID 954; active = well fitted curve in the direction sought with a large enough effect, not every such curve was filed as active;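 note: 0% = uninhibited enzyme and -100% = no enzyme or full thiadiazolimine inhibition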)
Pyruvate kinase PKM (Homo sapiens), sequence (P14618 whole entry, looked up): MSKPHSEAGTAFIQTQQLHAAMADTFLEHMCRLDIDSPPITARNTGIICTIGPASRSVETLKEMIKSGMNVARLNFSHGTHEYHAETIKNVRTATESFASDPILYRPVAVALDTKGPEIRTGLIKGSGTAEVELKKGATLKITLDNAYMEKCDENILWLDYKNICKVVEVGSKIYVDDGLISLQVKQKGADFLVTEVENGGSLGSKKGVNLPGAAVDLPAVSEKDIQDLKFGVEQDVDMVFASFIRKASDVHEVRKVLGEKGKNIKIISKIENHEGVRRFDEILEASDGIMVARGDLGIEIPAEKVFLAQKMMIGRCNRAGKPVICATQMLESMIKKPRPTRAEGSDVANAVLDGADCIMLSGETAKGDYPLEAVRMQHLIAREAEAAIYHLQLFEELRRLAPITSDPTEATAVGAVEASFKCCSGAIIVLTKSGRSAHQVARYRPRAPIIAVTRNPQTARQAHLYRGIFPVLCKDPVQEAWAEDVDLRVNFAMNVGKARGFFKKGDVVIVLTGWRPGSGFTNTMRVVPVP
Summary of the method: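 Luminescence from a luciferase ATP-detection/stop reagent reported PKM2 activity. Reactions contained 0.1 nM purified human enzyme, 0.5 mM PEP, 0.1 mM ADP and 7 mM MgCl2 at pH 7.2, run 1 h at RT.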

[10] = target: Alpha-galactosidase A (Homo sapiens) (UniProt P06280); test: Counterscreen for Glucocerebrosidase Inhibitors: qHTS Assay for Human alpha-Galactosidase at pH 4.5 (AID 992); note: 0% is about no effect
Summary of the method: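 Enzyme at 2 nM final was combined with compound (0.7 nM to 77 uM) and 80 uM 4-methylumbelliferyl alpha-D-galactopyranoside in 50 mM citric acid, 0.005% Tween-20, pH 4.5. After 20 min at room temperature, fluorescence was read (Ex 365/Em 440 nm); AC50 came from Hill fits.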

[11] = target: alpha-glucosidase (Oryza sativa, rice) (UniProt Q653V4); test: Counterscreen for Glucocerebrosidase Inhibitors: qHTS Assay for Rice alpha-Glucosidase at pH 5.0 (AID 997);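 note: 0% = full activity with enzyme and -100% = basal without enzyme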
Summary of the method: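 Rice alpha-glucosidase (4 nM final) with 400 uM 4-methylumbelliferyl-alpha-D-glucopyranoside in citrate buffer pH 5.0, 20 min at room temperature, stopped at pH 10; fluorescence 365/440 nm, compounds 0.7 nM–77 uM, AC50 from Hill fits.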

[12] = qHTS Assay for Lipid Storage Modulators (AID 1519; calls by dose curve); conditions: Drosophila S3 cells, BODIPY lipid droplet/cell ratio, laser cytometry, cells loaded with oleic acid; for activity change, negative = inhibition: at 25.7 µM (top of the series)
Summary of the method: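 Cells seeded at 5,000 per well were treated with compounds over a concentration series and loaded with oleic acid (400 uM, as added). Lipid droplet fluorescence (488 nm excitation, 500-530 nm channel) was read by laser-scanning cytometry and normalized to 20 uM Triacsin C.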

[13] = target: ATP-dependent 6-phosphofructokinase (Trypanosoma brucei brucei) (UniProt O15648); test: qHTS Assay to Find Inhibitors of T. brucei phosphofructokinase: hit validation (AID 492961)
ATP-dependent 6-phosphofructokinase (Trypanosoma brucei brucei), sequence (O15648 whole entry, looked up): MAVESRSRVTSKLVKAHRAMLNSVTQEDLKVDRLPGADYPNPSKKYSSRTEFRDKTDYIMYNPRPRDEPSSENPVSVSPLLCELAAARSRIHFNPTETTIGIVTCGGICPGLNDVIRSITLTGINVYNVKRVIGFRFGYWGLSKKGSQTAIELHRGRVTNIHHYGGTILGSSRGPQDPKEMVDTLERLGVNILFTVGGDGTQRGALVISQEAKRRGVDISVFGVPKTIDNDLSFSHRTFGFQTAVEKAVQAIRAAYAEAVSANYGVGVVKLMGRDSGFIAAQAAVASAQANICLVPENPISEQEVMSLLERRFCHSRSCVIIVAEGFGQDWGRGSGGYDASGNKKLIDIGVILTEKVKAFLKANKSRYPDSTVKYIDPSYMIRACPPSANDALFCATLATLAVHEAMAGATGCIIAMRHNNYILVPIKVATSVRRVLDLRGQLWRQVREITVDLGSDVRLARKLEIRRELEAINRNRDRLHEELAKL
Summary of the method: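 Inhibition of parasite PFK is measured as reduced ADP formation, quantified via luciferase after ATP depletion. Assay used 0.1 mM ATP, 0.5 mM F6P, 1.25 nM enzyme, 45 min incubation.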

[14] = target: Ubiquitin carboxyl-terminal hydrolase 1 (Homo sapiens) (UniProt O94782); test: Inhibitors of USP1/UAF1: Pilot qHTS (AID 504865);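 note: rhodamine fluorescence freed from ubiquitin-rhodamine substrate followed over time; top concentration of the series differs between compounds; % is set by controls: 0 for no effect and ±100 for the full control effect; nearly all actives have a fitted effect of over 35% in size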
Ubiquitin carboxyl-terminal hydrolase 1 (Homo sapiens), sequence (O94782 whole entry, looked up): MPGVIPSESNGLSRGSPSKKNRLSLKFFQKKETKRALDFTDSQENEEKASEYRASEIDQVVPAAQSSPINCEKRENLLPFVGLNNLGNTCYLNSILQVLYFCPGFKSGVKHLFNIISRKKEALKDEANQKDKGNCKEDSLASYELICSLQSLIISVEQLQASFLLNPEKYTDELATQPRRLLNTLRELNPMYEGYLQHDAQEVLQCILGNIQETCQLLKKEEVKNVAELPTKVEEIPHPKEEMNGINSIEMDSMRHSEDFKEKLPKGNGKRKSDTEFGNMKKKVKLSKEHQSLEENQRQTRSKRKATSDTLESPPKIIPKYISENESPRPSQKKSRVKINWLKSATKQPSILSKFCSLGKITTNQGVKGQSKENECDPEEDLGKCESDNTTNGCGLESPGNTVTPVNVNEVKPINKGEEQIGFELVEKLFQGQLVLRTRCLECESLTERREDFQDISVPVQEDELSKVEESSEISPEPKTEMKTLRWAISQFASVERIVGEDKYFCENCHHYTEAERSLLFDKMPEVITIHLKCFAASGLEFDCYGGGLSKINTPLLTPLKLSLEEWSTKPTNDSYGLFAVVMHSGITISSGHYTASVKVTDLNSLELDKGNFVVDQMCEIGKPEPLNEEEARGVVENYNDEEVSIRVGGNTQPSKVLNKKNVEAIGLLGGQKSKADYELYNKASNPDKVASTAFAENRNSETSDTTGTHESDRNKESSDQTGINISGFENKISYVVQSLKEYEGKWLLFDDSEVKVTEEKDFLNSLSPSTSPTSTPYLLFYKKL
Summary of the method: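 1nM USP1/UAF1 + cpd, 15 min RT; start w/ Ub-Rho 150nM final; kinetic FL 480/540 nm, 6 reads q60 s. Buffer 50mM HEPES pH 7.8, 0.5mM EDTA, 1mM TCEP, 0.01% Tween-20, 0.1 mg/ml BSA.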

[15] = target: Luciferin 4-monooxygenase (Photinus pyralis) (UniProt P08659); test: Biochemical firefly luciferase enzyme assay for NPC (AID 624030);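 note: purified P. pyralis luciferase at 10 nM with luciferin and ATP substrate; 0% = DMSO and -100% = full luciferase inhibition by PTC124 control; nearly all actives have a fitted effect of over 70% in size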
Luciferin 4-monooxygenase (Photinus pyralis), sequence (P08659 whole entry, looked up): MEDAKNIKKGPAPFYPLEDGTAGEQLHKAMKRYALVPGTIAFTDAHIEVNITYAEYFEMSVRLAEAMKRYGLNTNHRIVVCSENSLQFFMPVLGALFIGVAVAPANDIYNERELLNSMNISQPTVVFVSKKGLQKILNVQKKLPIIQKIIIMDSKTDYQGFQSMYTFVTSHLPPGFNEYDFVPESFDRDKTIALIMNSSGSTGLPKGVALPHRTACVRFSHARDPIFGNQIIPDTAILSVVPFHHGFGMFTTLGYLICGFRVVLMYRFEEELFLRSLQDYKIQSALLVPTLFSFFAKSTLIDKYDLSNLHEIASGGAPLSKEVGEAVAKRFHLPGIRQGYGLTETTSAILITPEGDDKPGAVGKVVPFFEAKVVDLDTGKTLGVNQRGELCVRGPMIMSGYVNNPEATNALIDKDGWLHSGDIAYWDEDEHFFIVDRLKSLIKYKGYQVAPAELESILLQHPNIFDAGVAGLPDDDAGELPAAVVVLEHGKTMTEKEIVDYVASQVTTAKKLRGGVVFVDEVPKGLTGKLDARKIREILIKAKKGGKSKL
Summary of the method: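 Purified P. pyralis luciferase at 10 nM in 50 mM Tris Acetate (final), luminescence read within 5 minutes of enzyme addition to compounds. Activity normalised to PTC124 versus DMSO; concentration-response curves classed by r2, magnitude and activity.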

[16] = qHTS profiling for inhibitors of Plasmodium falciparum proliferation (AID 504749);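 note: 0% = DMSO vehicle and full inhibition = artemisinin control; nearly all actives have a fitted effect of over 60% in size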; conditions: P. falciparum in erythrocytes, SYBR Green DNA, 72 h
Summary of the method: (§1)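 Readout was DNA-dye fluorescence from lysed cultures, ex 485/em 535 nm. Parasitized red cells had grown 72 h with compound; data scaled between 0.29 uM artemisinin and DMSO wells and corrected using vehicle-only plates.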

AS120 = test: as above; conditions: P. falciparum in erythrocytes, SYBR Green DNA, 72 h; series mostly up to 28.7 µM
Summary of the method: as §1

CP250 = test: as above; conditions: P. falciparum in erythrocytes, SYBR Green DNA, 72 h; series mostly up to 12.8 µM
Summary of the method: as §1

[17] = target: Cytochrome P450 1A2 (Homo sapiens) (UniProt P05177); test: p450-cyp1a2 (AID 410; calls by dose curve; note: potency is the fitted concentration of half-maximal effect;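 for activity change, negative = inhibition: -100% = full effect of reference inhibitor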)
Cytochrome P450 1A2 (Homo sapiens), sequence (P05177 whole entry, looked up): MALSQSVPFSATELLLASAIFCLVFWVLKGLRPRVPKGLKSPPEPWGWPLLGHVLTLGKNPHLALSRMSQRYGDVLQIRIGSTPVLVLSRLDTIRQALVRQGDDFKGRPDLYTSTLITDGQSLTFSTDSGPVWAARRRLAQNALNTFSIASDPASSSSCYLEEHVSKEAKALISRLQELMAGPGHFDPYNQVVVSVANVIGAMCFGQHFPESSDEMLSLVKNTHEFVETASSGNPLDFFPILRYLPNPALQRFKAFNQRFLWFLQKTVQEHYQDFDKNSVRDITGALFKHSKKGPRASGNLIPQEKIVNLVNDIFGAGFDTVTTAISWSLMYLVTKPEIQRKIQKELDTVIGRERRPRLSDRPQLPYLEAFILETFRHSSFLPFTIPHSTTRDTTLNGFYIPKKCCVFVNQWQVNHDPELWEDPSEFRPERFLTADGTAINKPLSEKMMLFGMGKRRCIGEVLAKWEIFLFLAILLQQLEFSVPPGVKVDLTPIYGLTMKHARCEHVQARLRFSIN
Summary of the method: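 Human CYP1A2 (20nM) demethylated Luciferin-ME at its Km (100uM) in 100mM KPO4. After 10 min compound preincubation, NADPH regeneration ran the reaction 60 min at room temperature. Luciferin was read by luminescence, normalized to 57 uM furafylline.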

[18] = measured here: cell count channel max response
[19] = measured here: lipid channel max response
[20] = at 7.69 µM (top of the series) unless noted
[21] = at 12.8 µM (top of the series), parasite line A
[22] = at 12.8 µM (top of the series), parasite line B

COCCc1ccc(OC[C@H](O)CNC(C)C)cc1
10.9%: max response [12, 18]
inactive: activity change, negative = inhibition ([1]; at 17.2 µM (top of the series)) 15.8% | activity change, negative = inhibition ([1]; at 38 µM (top of the series)) 13.6% | activity change, negative = inhibition ([2]; at 17.2 µM (top of the series)) 1.88% | activity change, negative = inhibition ([2]; at 38 µM (top of the series)) -1.17% | activity, negative = inhibition ([3]; at 17.2 µM (top of the series)) -1.97% | activity, negative = inhibition ([3]; at 38 µM (top of the series)) 13.4% | Potency [4] > 46 µM and > 20.6 µM | Potency [5] > 46 µM and > 20.6 µM | Potency [6] | Potency [7] | outcome [8] | outcome [9] | outcome [10] | outcome [11] | activity change, negative = inhibition [12] 1.2% | outcome [13] | Potency [14] | outcome [15] | activity, negative = inhibition ([16]; at 28.7 µM (top of the series), parasite line A) 13.1% | activity, negative = inhibition ([16]; at 28.7 µM (top of the series), parasite line B) 3.39% | Potency (AS120) | Potency (CP250)
11.2%: max response [12, 19]

CO[C@H]1C[C@@H](O[C@@H]2[C@H](C)[C@H](O[C@@H]3O[C@@H](C)C[C@@H](N(C)C)[C@@H]3O)[C@H](C)C[C@]3(CO3)C(=O)[C@H](C)[C@H](O)[C@H](C)[C@H](C)OC(=O)[C@@H]2C)O[C@@H](C)[C@H]1O
9.47%: max response [12, 18]
inactive: activity change, negative = inhibition [1, 20] 2.97% [at 17.2 µM] | Potency [17] | activity change, negative = inhibition [2, 20] 8.23% [at 17.2 µM] | activity, negative = inhibition [3, 20] -6.44% [at 17.2 µM] | Potency [4] > 20.6 µM | Potency [5] > 20.6 µM | Potency [6] | Potency [7] | activity change, negative = inhibition [12] 1.28% | outcome [13] | Potency [14] | outcome [15] | activity, negative = inhibition [16, 21] -15.5% | activity, negative = inhibition [16, 22] -11.7% | Potency (AS120) | Potency (CP250)
11.6%: max response [12, 19]

COc1ccccc1OC[C@H](O)COC(N)=O
-1.12%: max response [12, 18]
2.55%: max response [12, 19]
inactive: activity change, negative = inhibition [1, 20] -6.22% [at 17.2 µM] | activity change, negative = inhibition [2, 20] -5.33% [at 17.2 µM] | activity, negative = inhibition [3, 20] 10.4% [at 17.2 µM] | Potency [4] > 20.6 µM | Potency [5] > 20.6 µM | Potency [6] | Potency [7] | activity change, negative = inhibition [12] 1.49% | outcome [13] | Potency [14] | outcome [15] | activity, negative = inhibition [16, 21] 3.95% | activity, negative = inhibition [16, 22] 18.1% | Potency (AS120) | Potency (CP250)
active: Potency [17] 10 µM
